Only some compounds are listed: those with a hit (about 0.52% of all), similar ones and a draw of the others.
Epigenetic reg: epigenetic control regulation, reporter derepression; murine LDR cells, GFP reporter derepression, 30 h; 280,000 compounds, 0.2% hits; Potency, µM (doses to about 53.9 µM), most hits filed as activators; note: nearly all actives have a fitted effect of over 60% in size
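Readout is the number of GFP-expressing murine LDR cells, counted by cytometry following washing. Cells were treated with compound for 30 h at 37 C; the stably integrated CMV-GFP locus is normally silent.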
Vif-A3G inh: Vif-A3G binding inhibition; Potency, µM (series often up to 46.1 µM), actives largely listed as inhibitors; AID 602310; HeLa A3G-eYFP + Vif (tagged APOBEC3G with the HIV-1 protein that degrades it), YFP fluorescence, overnight; Q9HC16; 410,000 compounds, 0.076% hits; note: nearly all actives have a fitted effect of over 60% in size
Target sequence (Q9HC16 whole entry, looked up): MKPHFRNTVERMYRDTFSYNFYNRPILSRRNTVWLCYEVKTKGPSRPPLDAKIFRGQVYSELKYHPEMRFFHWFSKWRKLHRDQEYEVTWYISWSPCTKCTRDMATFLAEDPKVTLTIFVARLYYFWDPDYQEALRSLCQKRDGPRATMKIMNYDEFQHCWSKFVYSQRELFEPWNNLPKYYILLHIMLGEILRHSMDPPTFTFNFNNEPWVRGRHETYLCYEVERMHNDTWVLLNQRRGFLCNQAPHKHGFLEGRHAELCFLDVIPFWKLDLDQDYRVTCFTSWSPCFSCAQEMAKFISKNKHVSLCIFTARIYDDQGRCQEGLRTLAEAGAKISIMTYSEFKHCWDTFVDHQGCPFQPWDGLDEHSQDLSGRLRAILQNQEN
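HeLa cells stably expressing Vif and C-terminally eYFP-tagged A3G, seeded overnight at 37 deg C, then exposed to compound by pintool overnight at 37 deg C. Rise in yellow fluorescence (Ex 488/Em 500-530, Acumen) marks blocked Vif-driven A3G degradation.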
Vif-APOBEC3F blk: Vif-A3F binding inhibition; HeLa A3F-eYFP + Vif (tagged APOBEC3F with the HIV-1 protein that degrades it), YFP fluorescence increase; AID 602313; 390,000 compounds, 0.2% hits; Potency, µM (series often up to 46.1 µM); note: nearly all actives have a fitted effect of over 65% in size
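HeLa cells stably expressing A3F-eYFP plus Vif, plated and incubated overnight at 37 deg C, then exposed to compounds overnight at 37 deg C. Blocked degradation read as raised yellow fluorescence (Ex 488/Em 500-530).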
PINK1 expr mod: modulators of PINK1 expression; PINK1 immunofluorescence, high-content cytometry, 24 h; Potency, µM (top dose mostly 76.6 µM), usual class: activators; 410,000 compounds, 0.2% hits; active = well fitted activation curve with a large enough effect; inconclusive = small, poorly fitted or top-dose-only effect; cell line not stated here; note: nearly all actives have a fitted effect of over 65% in size
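Decision-based qHTS: stable cells, 24 h exposure to five compound concentrations, CCCP as control. Fixed cells stained for PINK1 plus nuclear, mitochondrial and cell markers, cytometer read.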
Hits are given with their value; . = inactive; ? = inconclusive; / = not tested or not shown. Unless noted, calls come from the whole dose curve; as a rule, active = well fitted curve in the direction sought with a large enough effect; inconclusive = small, poorly fitted or top-dose-only effect, or another doubt; inactive = no such curve, though single readings can be large; an effect the other way counts as inactive or inconclusive.

SMILES | Epigenetic reg | Vif-A3G inh | Vif-APOBEC3F blk | PINK1 expr mod
Cc1ccc2nc(NCc3ccccc3)[nH]c2c1 | . | ? | . | .
Cc1cccc(NC(=O)c2ccccc2O)c1C | . | . | . | /
N#C/C(=C/c1ccc(Sc2nc3ccccc3[nH]2)o1)c1cccc(F)c1 | . | . | . | ?
CC(C)(C)S(=O)(=O)/C(C#N)=N/Nc1ccc(Cl)cc1 | . | . | . | 28.2µM
CCOC(=O)C(C(=O)OCC)c1cc(Br)c2noc3c2c1C(=O)c1ccccc1-3 | 3.55µM | . | ? | .
Cc1ccc2c3c(c(SCC(=O)Nc4nonc4C)nc2c1)CCCC3 | . | . | . | 10µM
Fc1ccc(NC(=S)Nc2nccs2)cc1 | . | . | ? | .
CCOn1c(=O)c(C)[n+]([O-])c2ccccc21 | 20µM | ? | ? | .
CN(C)c1ccc(/C=C/c2ccnc3ccccc23)cc1N | / | ? | / | .
Cc1ncc2c(c1CNC(=O)c1cncs1)CCN(C(=O)c1cc(F)c(F)cc1F)C2 | / | / | / | .
COc1cc2c(cc1OC)C1=CC(=O)C(=O)N1C(C)(C)C2 | . | 7.08µM | ? | .
CCOC(=O)C1=C(Cc2ccc(Cl)cc2)C(=O)c2ccccc2C1=O | . | ? | 28.2µM | ?
CC[n+]1c(/C=C/Nc2ccccc2)oc2ccccc21 | 15.8µM | 7.94µM | 11.2µM | .
CC1(C)Cc2nc3oc4c(=O)n(CC(=O)Nc5ccccc5)cnc4c3cc2CO1 | . | . | . | .
c1csc(-c2nnc(NC3CCCCC3)c3ccccc23)c1 | . | . | . | 31.6µM
COC(=O)c1ccccc1-c1cc(C)cc2c1OC(CNC(=O)c1ccn(C)n1)C2 (stereo not given) | / | / | / | .
CCCS(=O)(=O)NCc1c(C)ncc2c1CCN(C(=O)/C=C/c1ccccc1)C2 | / | / | / | .
COC(=O)c1cc(CNC(=O)c2ccc3ncccc3c2)cc(NC(=O)c2ccccc2Cl)c1 | / | / | / | .
CCn1cc(CNC(=O)c2cc(-c3ccc(C)cc3)nc3ccc(Br)cc23)c(C)n1 | 15.8µM | . | ? | .
CCN(CC)c1ccc2cc(-c3nc(-c4cc5ccccc5oc4=O)cs3)c(=O)oc2c1 | / | 7.1µM | . | 32µM
COc1cccc(CNc2ncnc3sc(C(=O)N4CC5CCC4C5)c(C)c23)c1OC (stereo not given) | / | / | / | .
Oc1[nH]c2ccccc2c1N=Nc1ccccc1Cl | / | . | 22.4µM | 31.6µM
COC(=O)C1CCCCN1Cc1ccc2c(c1)CN(C1CCSCC1)CCO2 (stereo not given) | / | / | / | .
COCC(=O)Nc1cc(C(=O)NC2CCCc3ccccc32)c2c(c1)nc(-c1ccncc1)n2C (stereo not given) | / | / | / | .
COc1ccc(Nc2ncc3nc(-c4cccs4)c(=O)n(Cc4cccc(OC)c4)c3n2)cc1 | / | / | / | 2.51µM
SMILES | Epigenetic reg | Vif-A3G inh | Vif-APOBEC3F blk | PINK1 expr mod
O=C(NCc1ccccc1Cl)c1ccc(Nc2nc3ccccc3n3nnnc23)cc1 | 10µM | . | ? | .
CCn1cc(C(=O)O)c(=O)c2cnc(N3CCN(C(=S)Nc4ccccc4)CC3)nc21 | . | . | . | .
O=[N+]([O-])/C=C\c1ccc(N2CCCC2)c(F)c1 | . | ? | 25µM | .
COc1cc(CNCc2cc3cc(C)ccc3nc2-c2ccc(F)cc2)cc(OC)c1OC | / | / | / | .
Cc1cnc(SCc2ccccn2)nc1C1CCCN(C(=O)c2cccc(-c3cccc(F)c3)c2)C1 (stereo not given) | / | / | / | .
N#C/C(=C/c1ccc(Sc2nc3ccccc3[nH]2)o1)c1cccc(Br)c1 | . | . | . | 17.8µM
Cc1ccc(N2C(=O)c3cccc4c(N)ccc(c34)C2=O)c2cccnc12 | 4µM | . | ? | 40µM
c1ccc(-n2nnnc2NC2CCCCC2)cc1 | . | . | . | 2.82µM
COc1ccc(N=Cc2sc(O)c3ccccc23)cc1 | 10µM | 13µM | . | .
O=C1CC(CC(=O)N2CC3CCCC2C3)(c2cccc(F)c2)C(=O)N1Cc1cccnc1 (stereo not given) | / | / | / | .
Cc1cnc(-n2ncc(C(=O)NCCc3ccncc3)c2-c2cccs2)nc1-c1ccc(F)cc1 | / | / | / | .
Cc1cc(C(=O)CSc2nncs2)c(C)n1Cc1ccco1 | . | . | . | .
C[n+]1cc(C(=O)N2CCCCC2)ccc1/C=C/c1c[nH]c2ccccc12 | . | 11.2µM | ? | .
Cc1nn(C)c(Cl)c1CN1CCOc2ccc(CN3CCC(Oc4cccnc4)CC3)cc2C1 | / | / | / | .
CC(=O)Nc1cc(-c2nc3ccccc3s2)ccc1C | . | / | / | .
O=[N+]([O-])c1cc2c(c([N+](=O)[O-])c1)Nc1ccccc1O2 | / | . | . | 14.1µM
CCOC(=O)c1ccc2c(c1)nc(SC/C(O)=C(\C#N)c1nc3ccccc3[nH]1)n2CC | . | . | . | 39.8µM
Cc1c(C(=O)NCc2ccco2)cnn1-c1ncc2c(n1)-c1ccccc1CC2 | / | / | / | .
COc1ccc(-n2c(CCNC(=O)c3ccccc3C(F)(F)F)nnc2SC)cc1 | / | / | / | .
CCN1C(=S)SC(=O)C1=C1C=C(C)N(Cc2ccco2)C(C)=C1 | . | 11.2µM | ? | .
CCc1noc(C)c1C(=O)N1CCOc2ccc(CN3CCN(c4ccccn4)CC3)cc2C1 | / | / | / | .
COc1ccc(O)c(CN2CCC3(CCC(CNC(=O)c4ccco4)O3)CC2)c1 (stereo not given) | / | / | / | .
O=C(NCC1CCC2(CCN(Cc3ccc4ncccc4c3)CC2)O1)C1CCCO1 (stereo not given) | / | / | / | .
COC1=C(Br)C(=O)c2ncccc2C1=O | / | . | 11.2µM | .
CCOC(=O)C1=C(C)N=C2c3ccccc3C(=O)C2C1c1ccc(Cl)cc1 (stereo not given) | . | . | . | .
SMILES | Epigenetic reg | Vif-A3G inh | Vif-APOBEC3F blk | PINK1 expr mod
CN(C)S(=O)(=O)c1cccc(NC(=S)Nc2ccc(Cl)cc2Cl)c1 | . | . | . | 16µM
COc1cccc(Cn2c(=O)c(-c3cccs3)nc3cnc(Nc4cccc(OC)c4)nc32)c1 | / | / | / | .
COCCn1c(=O)c(CCc2ccccc2)nc2cnc(Nc3cccc(OC)c3)nc21 | / | / | / | .
CC(C)=NNC(=O)c1c(O)c2ccccc2[nH]c1=O | . | . | . | 39.8µM
Cc1cc(S(=O)(=O)N(Cc2ccccn2)Cc2ccco2)ccc1-n1cnnn1 | . | . | . | /
O=Cc1ccc(N2CCCC2)c([N+](=O)[O-])c1 | . | . | ? | .
COc1ccc(N=Cc2c(O)c3ccccc3n2C(C)=O)cc1 | . | 13µM | 13µM | 25µM
CC[n+]1c(/C=C/Nc2ccccc2)oc2ccc(OC)cc21 | 12.6µM | ? | 5.62µM | .
CCOC(=O)c1cnc(-n2nc(C)cc2C)nc1NNc1nc(-c2ccccc2)cc(-c2ccccc2)n1 | . | . | 7.08µM | ?
CCCCOC(=O)c1ccc(NC(=S)N2CCN(c3ncc4c(=O)c(C(=O)O)cn(CC)c4n3)CC2)cc1 | . | . | . | 28µM
